Data on 100 molecules can be found in PubChem BioAssay AID1259343 (VanderVen Lab, College of Veterinary Medicine, Cornell …, 2017).

Each structure is given as a SMILES string. The whole screen tested about 6,200 compounds, of which about 2,900 (47%) were called active. Rule as the data show it: active = inhibition above about 50%; inactive = the rest. So high a share suggests a set chosen from earlier hits. This is one part of the list. Where a SMILES comes first, the peptide text is derived from it. [ ]: non-standard residue; d: D form. Orn = NCCC[CH](N)C(=O)O

The assay is described as follows: Mycobacterium tuberculosis growth inhibition, primary screen (AID 1259343). The following applies: inhibition: at 10 µM, active compounds read high; outcome: 10 uM.
Take `O=C(NCCC(=O)N1CCCC1)c1ccc(-c2ccc(Cl)cc2)o1`: the inhibition was 86.7% (active).

For `CC(=O)Nc1ccc(CC(=O)OCc2ccc(F)cc2)cc1`, the inhibition was 37.7% (inactive).

For `O=C(NC(=S)NCCc1ccccc1)C1CCCCC1`, the inhibition was 68.9% (active).

As for `c1coc(-c2cc(CSc3nnc(Cc4cccs4)n3C3CC3)no2)c1`, the inhibition was -54.4% (inactive).

Take `COc1ccc(CN2CCN(C(c3ccc(F)cc3)c3ccc(F)cc3)CC2)c(OC)c1OC`: the inhibition is 29.5% (inactive).

As to `CSCCC(=O)N1CCCC(C(=O)Nc2ccc(-c3cccc(F)c3)cc2)C1` (stereo not given), the inhibition is 36.2% (inactive).

Consider `NCC(=O)Nc1ccc(-n2nc(C(F)(F)F)cc2-c2ccc3c(ccc4ccccc43)c2)cc1`, for which the inhibition is 73.5% (active).

As for `c1ccc(-c2noc3nc(NC4CC4)ccc23)cc1`, the inhibition was 44.6% (inactive).

As to `Cc1ccn2c(=O)nc(SCc3cccc(Cl)c3)nc2c1`, the inhibition was 86.3% (active).

As to `CCCCc1ccc(NC(=O)CSc2nc3nc(C)cc(C)n3n2)cc1`, the inhibition was -36.7% (inactive).

Take `CN(C)C=Nc1ccc(OC(F)F)c(Cl)c1`: the inhibition was 92% (active).

Turning to `Cc1cc(/C=C(/Cl)c2nc(-c3cccs3)no2)cc(C)c1O`, the inhibition was 32.2% (inactive).

Take `CC(C)CCC(C)NC(=O)c1cc(O)cs1` (stereo not given): the inhibition was 37.3% (inactive).

`CC(C)Oc1cccc(CN2CCN(c3ccnc(N(C)C)n3)CC2)c1`: the inhibition was 91% (active).

As for `O=C(NCCc1cccc(Cl)c1)N1CCc2ccccc2C1`, the inhibition was 83.4% (active).

For the molecule `Fc1ccc(OCc2noc(-c3cccs3)n2)c(Br)c1`, the inhibition was -15.9% (inactive).

As to `O=C(O)c1cc(-c2ccccc2F)nc2cc(-c3ccc(Cl)cc3)nn12`, the inhibition was 88.1% (active).

Regarding `Cc1cc(=O)n2[nH]cc(-c3ccc(Cl)cc3)c2n1`, the inhibition is -30.9% (inactive).

As to `C=C(NC(=O)C(=C)NC(=O)c1csc(C2=NC3c4csc(n4)C4NC(=O)c5csc(n5)C(C(C)(O)C(C)O)NC(=O)C5CSC(=N5)C(=CC)NC(=O)C(C(C)O)NC(=O)c5csc(n5)C3(CC2)NC(=O)C(C)NC(=O)C(=C)NC(=O)C(C)NC(=O)C(C(C)CC)NC2C=Cc3c(C(C)O)cc(nc3C2O)C(=O)OC4C)n1)C(N)=O` (stereo not given), the inhibition is 95.4% (active).

With `c1ccc(-c2nnc3n2NC(c2ccc4c(c2)OCO4)S3)cc1` (stereo not given), the inhibition is -2.01% (inactive).

With `O=S(=O)(NCC1(c2ccccc2)CC1)N1CCCCCC1`, the inhibition is 16.5% (inactive).

Consider `Cc1ccc(C2=NC(=Cc3ccco3)C(=O)O2)cc1C`, for which the inhibition is -7.96% (inactive).

With `COc1ccc2c(c1)CCc1c(-c3ccc(C(=O)NCCCSC)cc3)n[nH]c1-2`, the inhibition was 95.5% (active).

Regarding `O=[N+]([O-])c1ccc(C(O)CNC(=S)NCc2ccc3c(c2)OCO3)cc1` (stereo not given), the inhibition was 89.8% (active).

Regarding `O=C(NCc1cccc(COCc2ccco2)c1)c1ccccc1`, the inhibition is 14.8% (inactive).

As for `C=CCNC(=O)C=Cc1cccs1`, the inhibition was 92.6% (active).

Regarding `Cc1nn(S(=O)(=O)c2cccc([N+](=O)[O-])c2)c(C)c1S(=O)(=O)N1CCCC(C)C1` (stereo not given), the inhibition was -15.4% (inactive).

In the case of `OCC1(CCOc2ccccc2)CCN(c2ncnc3sccc23)CC1`, the inhibition is 20.1% (inactive).

Regarding `O=C(/C=C/c1cccc([N+](=O)[O-])c1)n1cnc2ccccc21`, the inhibition is 96.9% (active).

Consider `CC(C)Cc1ccc(C(C)NC(=O)Cn2ccsc2=O)cc1` (stereo not given), for which the inhibition is 92.5% (active).

Consider `COc1ccc(-c2cc(C(=O)NCCN3CCCCC3)nc3c(-c4ccccc4)c(C)nn23)cc1`, for which the inhibition is 38.1% (inactive).

Consider `CC(=NNC(=O)COc1ccc(F)cc1)c1ccc2c(c1)Nc1ccccc1S2`, for which the inhibition was 16% (inactive).

`COC(=O)CCc1c(C)nn(-c2nc(C)c(C)c(=O)[nH]2)c1C`: the inhibition was 101% (active).

Regarding `CC(C)COc1ccc(NC(=O)c2ccnnc2)cc1Cl`, the inhibition was 50.1% (active).

Consider `CCCc1cc(=O)oc2cc(O)ccc12`, for which the inhibition is 55.5% (active).

For `O=C(Nc1cccc(-c2cccc(Cl)c2)c1)C1CCN(C(=O)C2CC=CCC2)CC1` (stereo not given), the inhibition is 81.6% (active).

On to `Cc1cc(C(=O)O)c(C)n1C`, for which the inhibition was -7.58% (inactive).

As to `N[C@@H](CO)C(=O)Nc1ccc(Cc2ccccc2)cc1`, the inhibition is 89.6% (active).

`CC(NCCC(c1ccccc1)c1ccccc1)c1ccccc1` (stereo not given): the inhibition is 58.2% (active).

For `O=C(/C=C(\O)c1ccccc1)c1ccccc1O`, the inhibition is 100% (active).

Consider `CCN(CC)c1ccc2cc(-c3csc(N/N=C\c4ccc(OC)cc4)n3)c(=O)oc2c1`, for which the inhibition was 25.9% (inactive).

Consider `CN(CC1COc2ccccc2O1)C(=O)NCCc1ccsc1` (stereo not given), for which the inhibition is -41.3% (inactive).

`O=S(=O)(Nc1cc(Cl)ccc1F)c1cc(Cl)ccc1Cl`: the inhibition was 28.1% (inactive).

Take `COc1ccc2c(c1)c(CC(=O)O)c(C)n2C(=O)c1ccc(Cl)cc1`: the inhibition is 43.2% (inactive).

Regarding `N#Cc1c(NC(=O)c2ccc([N+](=O)[O-])s2)sc2c1CCCC2`, the inhibition is 99.4% (active).

As for `CC(C)(C)C1CCC(CN2CC(O)C(N3CCCC3)C2)CC1` (stereo not given), the inhibition is 41.1% (inactive).

As to `O=C1c2ccccc2NC2(CCCC2)N1CC(F)(F)F`, the inhibition was 85.2% (active).

In the case of `COC(=O)c1cccc(OC(=O)c2cc3c(s2)CCCC3)c1`, the inhibition was 22% (inactive).

`Cc1nc(-n2nc(C3CC3)cc2NC(=O)c2cccc(F)c2)[nH]c(=O)c1C`: the inhibition was 100% (active).

On to `O=[N+]([O-])c1cccc2nsnc12`, for which the inhibition is -16% (inactive).

With `CCNC(=O)CCC(=O)Nc1ccc(OC2CCCC2)c(F)c1`, the inhibition is 92.8% (active).

With `Cc1ccc(Cn2nnc3c(SCC(=O)OCc4ccccc4)ncnc32)cc1`, the inhibition was 84.7% (active).

With `O=C(C1CCC1)N1CCC(Cc2ccc(C(F)(F)F)cc2)CC1`, the inhibition was 83.6% (active).

For `Cc1c(CN2CCCC(C(=O)Nc3cccc(-n4cccn4)c3)C2)[nH]c2ccccc12` (stereo not given), the inhibition was 35.5% (inactive).

`COc1ccnc(CS(=O)c2nc3ccc(OC(F)F)cc3[nH]2)c1OC` (stereo not given): the inhibition is 100% (active).

In the case of `Cc1cc(NC(=O)CN2CCOC(C)C2)ccc1Br` (stereo not given), the inhibition was 16.5% (inactive).

Take `COc1cc(C2=NC(=Cc3ccc(N4CCOCC4)s3)C(=O)O2)cc(OC)c1OC`: the inhibition is 79.7% (active).

For the molecule `COCC(=O)N1CCC(C(=O)Nc2cccc(-c3cccc(Cl)c3)c2)CC1`, the inhibition result is “inactive”.

Consider `C=CCNCC(=O)N(Cc1ccccc1)Cc1ccc(C)s1`, for which the inhibition was 21.1% (inactive).

For the molecule `COc1cccc(Nc2nc(C(N)CCc3ccccc3)cs2)n1` (stereo not given), the inhibition was 82.2% (active).

Take `N#Cc1ccc(Nc2ccc(Cl)cc2)cc1`: the inhibition is 3.65% (inactive).

Consider `Cc1ccc(-n2nc3c(c2NC(=O)/C=C\c2ccccc2)CSC3)cc1`, for which the inhibition was 84% (active).

`CC(C)Nc1nc(-c2ccc(Br)s2)cs1`: the inhibition was 17.8% (inactive).

Turning to `Cc1cc(NC(=O)c2ccccc2)n(-c2nc(C)c(C)c(=O)[nH]2)n1`, the inhibition was -21.2% (inactive).

For `O=C(Nc1cccc([N+](=O)[O-])c1)C1COc2ccccc2O1` (stereo not given), the inhibition was 97.2% (active).

Take `Cc1csc(SCc2cc(=O)c(OC(=O)c3ccc(C)c(C)c3)co2)n1`: the inhibition is -15% (inactive).

For the molecule `O=C(NNC1c2ccccc2-c2ccccc21)c1ccccc1`, the inhibition was 32.6% (inactive).

`CCN1CCN(c2cc3c(cc2F)c(=O)c(C(=O)O)cn3C2CC2)CC1`: the inhibition was 99.3% (active).

Regarding `Cc1cc(NC(=O)c2cc(CC(C)C)on2)no1`, the inhibition was 47.4% (inactive).

As for `COc1ccc(C2=NOC(CNCc3cccc(C(F)(F)F)c3)C2)cc1` (stereo not given), the inhibition is 43.6% (inactive).

For the molecule `O=C(NCc1cc(Br)cs1)c1ccc(Cl)o1`, the inhibition is 37.9% (inactive).

With `Cc1nnc(NC(=O)C(C)SC(F)(F)F)s1` (stereo not given), the inhibition is 91.5% (active).

For the molecule `Cc1c(C(=O)NCc2ccc(Cl)c(Cl)c2)sc(=O)n1CCc1ccccc1`, the inhibition was 35.6% (inactive).

`CCn1cnc2cc(-c3ccc(Cl)cc3)sc2c1=O`: the inhibition was 29.3% (inactive).

For the molecule `COc1ccccc1CC(=O)N1CCC(n2nc(-c3ccccc3)cc2-c2ccccc2)CC1`, the inhibition was 59.7% (active).

Regarding `CC(C)OC(=O)c1ccc(COc2ccc(C(C)(C)C)cc2)o1`, the inhibition was 75.8% (active).

As to `COc1cccc(CC2(CO)CCCN(C(=O)CCCc3ccc(Cl)cc3)C2)c1` (stereo not given), the inhibition is 20.4% (inactive).

For `COc1cccc(C(=O)Nc2ccc(Oc3ccc(F)cc3)nc2)c1OC`, the inhibition was 45% (inactive).

As for `CCc1nnc(NS(=O)(=O)c2ccccc2Cl)s1`, the inhibition was 80.2% (active).

Take `CC(C)Cc1nc(CN(C)Cc2ccc3c(c2)CCO3)no1`: the inhibition is 21.8% (inactive).

Turning to `CC(=O)c1cc(Cl)ccc1OCC(=O)Nc1ccc(C)cc1Br`, the inhibition is 29.6% (inactive).

For `CC(C)CC1NC(=O)C(CCCN)NC(=O)C(C(C)C)NC(=O)C2CCCN2C(=O)C(Cc2ccccc2)NC(=O)C(CC(C)C)NC(=O)C(CCCN)NC(=O)C(C(C)C)NC(=O)C2CCCN2C(=O)C(Cc2ccccc2)NC1=O` (stereo not given) (cyclo(FPV[Orn]LFPV[Orn]L); configuration not given here), the inhibition is 46.4% (inactive).

With `O=[N+]([O-])c1ccccc1NN=C1CCCCc2ccccc21`, the inhibition was 5.1% (inactive).

As for `O=C(NCC(=O)N1CCN(Cc2ccc(OC(F)(F)F)cc2)CC1)c1ccco1`, the inhibition is 94.3% (active).

As to `CCCc1cc(=O)[nH]c(-n2nc(C)cc2NC(=O)c2ccc(C(F)(F)F)cc2)n1`, the inhibition was 102% (active).

`O=C(Nc1ccc(OCC(F)(F)F)cc1)c1cnccn1`: the inhibition was 25.9% (inactive).

Consider `Cc1cccc(OC2CN(c3nc(-c4ccccn4)nc4c3CCNC4)C2)c1`, for which the inhibition was 26.7% (inactive).

As to `O=C(c1c(-c2ccc(Br)cc2)c2ccccc2[nH]c1=O)C(F)(F)F`, the inhibition was 18.7% (inactive).

On to `COc1cc(OC)c2c(=O)c(-c3ccccc3)coc2c1`, for which the inhibition was 70.5% (active).

`Cc1ccc(C)c(S(=O)(=O)Nc2ccc(Cl)cc2F)c1`: the inhibition was 0.55% (inactive).

Consider `COC(=O)c1cc(-c2ccc(C)cc2)on1`, for which the inhibition was 88.9% (active).

As for `COCCN=c1scc(-c2ccc(Br)cc2)n1N=Cc1ccc(F)cc1`, the inhibition was 40.8% (inactive).

In the case of `COc1ccc(C2C=C(c3ccccc3)Nc3nnnn32)cc1` (stereo not given), the inhibition was 78.5% (active).

In the case of `Oc1c(Cl)cc(Cl)cc1C=NNc1nc2ccccc2s1`, the inhibition was 101% (active).

For `CN(CC1Cc2ccccc2O1)C(=O)Nc1nc(-c2ccccc2)ns1` (stereo not given), the inhibition is 4.41% (inactive).

Consider `CCCc1cccc(C)c1O`, for which the inhibition was 42.4% (inactive).

Consider `COc1ccc(-c2noc(CN3CCCC(OCc4ccccn4)C3)n2)cc1` (stereo not given), for which the inhibition was 50.2% (active).

In the case of `COc1ccc(Nc2nc3cc(Cl)ccc3o2)cc1Cl`, the inhibition was 21.2% (inactive).

In the case of `O=[N+]([O-])c1ccc(NN=C2C3CC4CC2CC(O)(C4)C3)c([N+](=O)[O-])c1`, the inhibition was 25.5% (inactive).

Consider `CN(Cc1nc(-c2ccccc2)no1)Cc1ccnc2ccccc12`, for which the inhibition is -26.1% (inactive).
